Measured values published in ChEMBL document CHEMBL1157539, “Thousands of chemical starting points for antimalarial lead identification” (Nature, 2010).

Tests used:
Format in all cases: functional
Plasmodium falciparum [1] = test: GSK_TCMDC: Inhibition of Plasmodium falciparum 3D7 in whole red blood cells, using parasite LDH activity as an index of growth. Test compounds present at 2uM
Plasmodium falciparum [2] = test: GSK_TCMDC: Inhibition of Plasmodium falciparum Dd2 in whole red blood cells, using parasite LDH activity as an index of growth. Test compounds present at 2uM
HepG2 = test: GSK_TCMDC: Percent inhibition of human HepG2 cell line. Test compounds present at 10uM.

CN1CCC(c2ccc(NC(=O)c3ccc(-c4cccc(C(F)(F)F)c4)o3)cc2)CC1
Inhibition (Plasmodium falciparum [1]): 86%
Inhibition (Plasmodium falciparum [2]): 23%
Inhibition (HepG2): 23%

O=C(Nc1ccc2ccccc2c1)N1CCC(NCc2cccc([N+](=O)[O-])c2)CC1.O=C(O)C(F)(F)F
Inhibition (Plasmodium falciparum [1]): 98%
Inhibition (Plasmodium falciparum [2]): 0%
Inhibition (HepG2): 0%

COc1ccc(-n2ccnc2)cc1CNC1CCN(CC2Cn3c(=O)ccc4ccc(F)c2c43)CC1.O=C(O)C(F)(F)F (configuration not stated)
Inhibition (Plasmodium falciparum [1]): 99%
Inhibition (Plasmodium falciparum [2]): 18%
Inhibition (HepG2): 25%

CCNC(=O)Nc1ccc(N(C)c2ccnc(Nc3ccc(CS(C)(=O)=O)cc3)n2)cc1.Cl
Inhibition (Plasmodium falciparum [1]): 100%
Inhibition (Plasmodium falciparum [2]): 99%
Inhibition (HepG2): 0%

COc1cc2nc(Nc3ccc(Oc4ccccc4)cc3)nc(Nc3ccc(Oc4ccccc4)cc3)c2cc1OC
Inhibition (Plasmodium falciparum [1]): 95%
Inhibition (Plasmodium falciparum [2]): 45%
Inhibition (HepG2): 5%

CCOC(=O)c1c(NC(=O)c2ccccc2)sc2c(O)c(CNC3CCCCC3)ccc12
Inhibition (Plasmodium falciparum [1]): 99%
Inhibition (Plasmodium falciparum [2]): 98%
Inhibition (HepG2): 6%

NC1=NC(c2ccccc2)(c2ccccc2)C(=O)N1Cc1ccccc1Br.O=CO
Inhibition (Plasmodium falciparum [1]): 93%
Inhibition (Plasmodium falciparum [2]): 38%
Inhibition (HepG2): 36%

CN1CCN(c2ccc(Nc3ncc([N+](=O)[O-])c(Nc4ccccc4O)n3)cc2)CC1.O=C(O)C(F)(F)F
Inhibition (Plasmodium falciparum [1]): 100%
Inhibition (Plasmodium falciparum [2]): 97%
Inhibition (HepG2): 98%

CCNCc1cccc(-c2ccc3ccnc(N)c3c2)c1
Inhibition (Plasmodium falciparum [1]): 100%
Inhibition (Plasmodium falciparum [2]): 98%
Inhibition (HepG2): 17%

Fc1ccc2c(NN=CC=Cc3ccccc3)ccnc2c1
Inhibition (Plasmodium falciparum [1]): 100%
Inhibition (Plasmodium falciparum [2]): 98%
Inhibition (HepG2): 0%

Cc1cc(F)ccc1Nc1nc(N(C)c2ccccc2)c2cccc(OCCO)c2n1
Inhibition (Plasmodium falciparum [1]): 95%
Inhibition (Plasmodium falciparum [2]): 94%
Inhibition (HepG2): 34%

Cc1cccc2nc(-c3ccc(-c4ccc(CN5CCN(C6CCN(C)CC6)CC5)cc4)s3)[nH]c12.O=C(O)C(F)(F)F
Inhibition (Plasmodium falciparum [1]): 100%
Inhibition (Plasmodium falciparum [2]): 100%
Inhibition (HepG2): 97%

COc1ccc(N(C)Cc2cnc3nc(N)nc(N)c3n2)cc1
Inhibition (Plasmodium falciparum [1]): 98%
Inhibition (Plasmodium falciparum [2]): 0%
Inhibition (HepG2): 15%

CC(C)(C)OC(=O)N[C@@H](Cc1ccccc1)C(=O)Nc1cccc(-c2cccc(NC(=O)[C@H](Cc3ccccc3)NC(=O)OC(C)(C)C)c2)c1
Inhibition (Plasmodium falciparum [1]): 100%
Inhibition (Plasmodium falciparum [2]): 97%
Inhibition (HepG2): 10%

COc1c(CNCCCCCCNCc2cc(Cl)c3ccccc3c2OC)cc(Cl)c2ccccc12.CS(=O)(=O)O
Inhibition (Plasmodium falciparum [1]): 96%
Inhibition (Plasmodium falciparum [2]): 45%
Inhibition (HepG2): 100%

CN1CCCC1CCOc1ccc2c(c1)N(C(=O)Nc1cc(Br)cc(C(F)(F)F)c1)CC2.O=C(O)C(F)(F)F (configuration not stated)
Inhibition (Plasmodium falciparum [1]): 100%
Inhibition (Plasmodium falciparum [2]): 97%
Inhibition (HepG2): 13%

COc1ccc(N2C(=O)c3c(c4ccccc4n3C)C2c2ccccc2O)cc1 (configuration not stated)
Inhibition (Plasmodium falciparum [1]): 96%
Inhibition (Plasmodium falciparum [2]): 91%
Inhibition (HepG2): 32%

Cc1cccc2nc(-c3cccc(-c4cccc(CNCCc5ccncc5)c4)c3)[nH]c12.O=C(O)C(F)(F)F
Inhibition (Plasmodium falciparum [1]): 100%
Inhibition (Plasmodium falciparum [2]): 99%
Inhibition (HepG2): 20%

COc1ccc(C(=O)NCc2ccc(N)nc2C)cc1Nc1ncc(-c2cccc(N(C)C)c2)cn1
Inhibition (Plasmodium falciparum [1]): 89%
Inhibition (Plasmodium falciparum [2]): 68%
Inhibition (HepG2): 9%
